This note sets out measurements from PubChem BioAssay AID1956 (SRMLSC, 2009).

Several values for one entry are separate records, joined by “and”; a condition that tells them apart may be missing. Equal values may be shown once. Out of some 220,000 compounds screened, about 10 (0.005%) were called active. Cut-off read from the data, not from the text of the source: active = maximum fold increase above about 1.5; inconclusive = no clear call, values can overlap the other calls; inactive = below that; tested in PC3 cells. A selection follows.

The nature of this assay: compounds boosting herpes simplex virus growth – fold increase, host cell viability (AID 1956). Conditions: HSV replication augmentation in cells; fold increase: measured here: primary screen fold increase 10 uM, at 10 µM, stronger effect = higher value; maximum fold increase: at 0.098 µM, stronger effect = higher value; viability: measured here: host cell viability series, at 25 µM, stronger effect = lower value.
In the case of `CC(=O)NC(=S)Nc1ccc(NC(=O)c2cccnc2)cc1`, the fold increase stood at 0.97 and the outcome was inactive.
`COc1ccc(/C=N/n2nnnc2N)cc1OC`: the fold increase is 0.91 and the compound was classed as inactive.
`Cc1ccc(/C=N/NC(=S)NC2CCCCC2)o1`: the fold increase amounted to 0.99 and the result was inactive.
On to `O=C(O)C1CCN(C(=O)c2cc(F)cc3c2OCOC3)CC1`, for which the fold increase came out at 1.05 and the call was inactive.
For the compound `C[C@H]1CC[C@]2(O[C@@H](CCO)C[C@@H](O)[C@@H]2O)O1`, the fold increase was determined as 0.79 and the compound was classed as inactive.
With `O=C(O)CCCCCCCCCC[n+]1ccccc1`, the fold increase worked out at 0.88 and the compound was classed as inactive.
For the compound `COc1ccc2c(c1)CCNC2Cc1ccc(OC)c(O)c1` (configuration not stated), the fold increase amounted to 0.84 and the compound was called inactive.
As for `O=C1c2ccccc2S(=O)(=O)c2cc(N3CCN(c4ccccn4)CC3)ccc21`, the fold increase came out at 0.92 and the compound was classed as inactive.
Regarding `CCOC(=O)c1ccc(NC(=O)c2c(N)n(C)c(=O)[nH]c2=O)cc1`, the fold increase turned out to be 0.86 and the result was inactive.
For `COC(=O)c1cc(NC(=O)c2cc(C(C)(C)C)nn2Cc2cccc(C)c2)ccc1N1CCOCC1`, the fold increase amounted to 0.93 and the result was inactive.
For the compound `COc1ccc(-c2csc(NC3OC(=O)c4ccccc43)n2)cc1` (configuration not stated), the fold increase was determined as 0.65 and the outcome was inactive.
For the compound `O=C(O)Cc1csc(-c2cccc(Oc3ccccc3)c2)n1`, the fold increase is 1.01 and 0.89; the compound was classed as inactive.
In the case of `Cc1ccc(CNC(=O)c2ccc3c(c2)S(=O)(=O)c2ccccc2C3=O)cc1`, the fold increase turned out to be 0.82 and the outcome was inactive.
For the compound `O=C(Cc1ccccc1)Nc1c(Cl)ccc2nsnc12`, the fold increase stood at 1.01 and the compound was classed as inactive.
Consider `COc1ccc(Cl)cc1CSc1ncn[nH]1`, for which the fold increase was found to be 0.97 and the compound was called inactive.
For `Cc1c(NC(=O)C(=O)N/N=C/c2cccs2)c(=O)n(-c2ccccc2)n1C` the same measures were 0.92 and “inactive”.
As for `O=C(NC1CC1)C1=C[C@H](c2coc3ccccc3c2=O)C[C@H](OCCCCO)O1`, the fold increase was 0.73 and the call was inactive.
For `CC(C)Cc1ccc(C(C)C(=N)N)cc1` (configuration not stated), the fold increase was found to be 0.92 and the compound was called inactive.
Take `CC(C)(C)n1nc(Cc2cccc3ccccc23)c(C#N)c1N`: the fold increase was determined as 0.79 and the compound was called inactive.
As to `Oc1ccc(-c2nnc(Nc3ccccc3)c3ccccc23)cc1`, the fold increase turned out to be 0.8 and the outcome was inactive.
On to `CC1(C)CC(N2CCN(C(c3ccccc3)c3ccccc3)CC2)=CC(=[N+]2CCCCC2)C1`, for which the fold increase was 0.65 and the result was inactive.
Turning to `C#CCOCCOCCOCCNc1nc(N2CCN(C(=O)C([C@@H](C)CC)n3cc(C(N)COC(=O)C(F)(F)F)nn3)CC2)nc(N2CCN(C(=O)[C@H](Cc3ccc(O)cc3)n3cc(C(N)[C@H](C)CC)nn3)CC2)n1` (some centres not stated), the fold increase came to 0.87 and the call was inactive.
Turning to `C#CCNC(=O)[C@H](Cc1ccc(C(=O)c2ccccc2)cc1)NC(=O)OC(C)(C)C`, the fold increase was 0.7 and the result was inactive.
In the case of `COc1ccccc1-n1cn[nH]c1=S`, the fold increase came out at 0.88 and the result was inactive.
In the case of `O=C(O)CCn1c(O)c(C=C2N=c3ccccc3=N2)sc1=S`, the fold increase is 1.18 and the result was inactive.
For `Cc1nc(Cl)c(C#N)c2c1CCCC2`, the fold increase stood at 0.96 and the compound was called inactive.
For `O=c1[nH]snc1-c1c(Cl)cccc1Cl` the same measures were 0.9 and “inactive”.
For `C[C@@H](NC(=O)OC(C)(C)C)c1nnc(S(=O)(=O)Cc2ccccc2)o1`, the fold increase came out at 0.98 and the result was inactive.
Turning to `OCC[C@H]1C[C@H](O)[C@@H](O)[C@]2(CCCCO2)O1`, the fold increase amounted to 0.79 and the compound was called inactive.
Consider `CCCCCCCCCCCCN1[C@@H](CC(C)=O)c2cc(F)cc(F)c2S1(=O)=O`, for which the fold increase came to 0.93 and the compound was called inactive.
Taken in the same sequence, the figures for `COc1ccc(CN2[C@@H](CC(=O)O)c3cc(F)ccc3S2(=O)=O)cc1` were 0.82 and “inactive”.
Take `C=CCC(Nc1ccccc1)c1cccc(OC)c1OC` (configuration not stated): the fold increase was 0.99 and the outcome was inactive.
For `COc1ccc(CNC(=O)C2(CC3CC(c4ccccc4)=NO3)CCN(C(=O)c3cccc(O)c3)CC2)cc1` (configuration not stated) the same measures were 0.88 and “inactive”.
As to `CC1CCN(Cc2nc(-c3ccc(Cl)cc3)no2)CC1`, the fold increase came to 0.99 and the compound was classed as inactive.
`NC(=O)NC(=O)CSc1nc2cc([N+](=O)[O-])ccc2n1-c1cccc(C(F)(F)F)c1`: the fold increase is 0.9 and the call was inactive.
Consider `COc1ccc(N2C(=O)C3C(C2=O)C(C(=O)c2ccccc2)N2CCCC32)cc1` (configuration not stated), for which the fold increase came out at 1.02 and the compound was called inactive.
For `Cc1ccccc1NC(=O)Nc1ccccc1N1CCCCC1`, the fold increase was found to be 0.85 and the outcome was inactive.
`CCCC[C@@H]1CN=C(N)N1CCc1cccc(F)c1`: the fold increase amounted to 0.84 and the call was inactive.
Regarding `C/C=C(/C)C(=O)O[C@@H]1c2cc3c(c4c2[C@@]2(CO4)C(=O)C(OC)=C(OC)C=C2C[C@@H](C)[C@H]1C)OCO3`, the fold increase amounted to 0.75 and the result was inactive.
Take `CC1Cc2ccccc2N1CC(=O)Nc1ccc(S(N)(=O)=O)cc1` (configuration not stated): the fold increase came out at 1.03 and the call was inactive.
On to `O=C(Nc1nnc(COc2ccccc2)s1)Nc1ccccc1F`, for which the fold increase worked out at 0.9 and the compound was classed as inactive.
`COc1ccc(COCCN2CCN(S(=O)(=O)c3ccccc3)CCC2=O)cc1`: the fold increase was found to be 0.895 and the compound was classed as inactive.
Taken in the same sequence, the figures for `N/C(=N\OC(=O)CCn1cccc(C(F)(F)F)c1=O)c1ccc(OC(F)(F)F)cc1` were 0.99 and “inactive”.
Taken in the same sequence, the figures for `C=CC(COCc1ccccc1)N(Cc1ccccc1)S(=O)(=O)c1ccccc1Br` (configuration not stated) were 1.29 and “inactive”.
`Cc1cc(C(=O)NNS(=O)(=O)c2ccccc2C(F)(F)F)nn1C(C)(C)C`: the fold increase came to 1 and the result was inactive.
As for `CC1(C)S[C@@H]2[C@H](N=CN3CCCCCC3)C(=O)N2[C@H]1C(=O)O`, the fold increase worked out at 0.85 and the call was inactive.
As to `CN(C)N=Nc1ccc2nc[nH]c2c1`, the fold increase stood at 1.29 and the outcome was inactive.
For the compound `O=C(O)C1CCN(c2ccc([N+](=O)[O-])cc2[N+](=O)[O-])CC1`, the fold increase is 0.9 and the call was inactive.
With `CCOC(=O)c1ccc(NC(=O)c2nc[nH]c2C(=O)NCc2ccccc2)cc1`, the fold increase came out at 0.92 and the call was inactive.
`CC(C)(C)Oc1ccccc1Nc1nc(NCCO)nc(N2CCCC2)n1`: the fold increase turned out to be 0.69 and the compound was called inactive.
In the case of `CCOC(=O)C1Nc2ccc(C(F)(F)F)cc2C2C=CCC12` (configuration not stated), the fold increase turned out to be 0.82 and the compound was called inactive.
For the compound `O=[N+]([O-])c1ccc(N/N=C/c2ccccc2)cc1`, the fold increase was found to be 1.08 and the outcome was inactive.
Taken in the same sequence, the figures for `O=c1c2c3c(sc2n(CCN2CCCC2)c(=O)n1Cc1ccccc1)CCCCC3` were 0.84 and “inactive”.
Turning to `Cc1ccc(NC(=O)/C(=C/c2ccc([N+](=O)[O-])cc2)NC(=O)c2ccccc2)cc1`, the fold increase stood at 0.83 and the call was inactive.
`COc1ccc2[nH]c(=S)cc(C)c2c1`: the fold increase was found to be 1.08 and the compound was classed as inactive.
Take `CCOC(=O)C1CCN(c2c(Nc3cc(C)cc(C)c3)c(=O)c2=O)CC1`: the fold increase is 0.95 and the call was inactive.
For `CC(NC(=S)Nc1ccccc1)C(c1cccs1)N1CCOCC1` (configuration not stated), the fold increase stood at 1 and the result was inactive.
For the compound `Cc1nc(-c2ccc(Cl)cc2)sc1C1(C)CC(c2ccc(Br)cc2)=NO1` (configuration not stated), the fold increase was determined as 0.87 and the compound was classed as inactive.
As to `CCOC(=O)/C=C/c1ccc(C(F)(F)F)cc1S(=O)(=O)NC(C)(C)C`, the fold increase came to 0.67 and the compound was classed as inactive.
In the case of `CC(C)n1c(=S)[nH]c2cc(C(F)(F)F)ccc21`, the fold increase stood at 1.02 and the compound was called inactive.
Taken in the same sequence, the figures for `COc1cccc(Nc2nnc(SCC(=O)N3CC(=O)Nc4ccccc43)s2)c1` were 1 and “inactive”.
As for `CCc1nnc(SCc2cccc(F)c2)nc1CC`, the fold increase worked out at 1.19 and the compound was called inactive.
Turning to `CC1(C)CC[C@]2(C(=O)O)CC[C@]3(C)C(=CCC4[C@@]5(C)CC[C@H](O)C(C)(C)C5[C@H](O)C[C@]43C)[C@@H]2C1` (some centres not stated), the fold increase turned out to be 0.82 and the result was inactive.
Taken in the same sequence, the figures for `COC(C[C@@H](O)C[C@@H](O)[C@H](C)OCc1ccccc1)OC` were 1.01 and “inactive”.
Taken in the same sequence, the figures for `COC(=O)c1cc(=O)n(-c2c(Cl)cc(C(F)(F)F)cc2Cl)[nH]1` were 0.98 and “inactive”.
As for `S=c1[nH]nc(-c2cc(-c3ccccc3)n[nH]2)n1/N=C/c1c2ccccc2cc2ccccc12`, the fold increase is 0.83 and the call was inactive.
In the case of `Cc1cc(C)nc(NC(=O)/C=C/c2ccc(Cl)cc2)n1`, the fold increase worked out at 0.99 and the outcome was inactive.
Regarding `S=C(NNC(=S)NC1CC2C=CC1C2)NC1CC2C=CC1C2` (configuration not stated), the fold increase turned out to be 0.93 and the compound was classed as inactive.
For `CCCCN1C(N)=NC[C@@H]1CC1CCCCC1` the same measures were 0.8 and “inactive”.
For `C=CCC1(C(=O)N(C)Cc2ccccc2)CCN(C(=O)OC(C)(C)C)CC1` the same measures were 0.96 and “inactive”.
For `NC(=O)C1=C[C@@H](c2csc3ccccc23)C[C@@H](OCc2ccc(CO)cc2)O1` the same measures were 0.78 and “inactive”.
With `COC(C[C@H](O)CC(=O)[C@@H](C)OCc1ccccc1)OC`, the fold increase is 0.76 and the call was inactive.
For the compound `CCCOc1ccc(Cl)cc1Nc1nc(NCCO)nc(N2CCCC2)n1`, the fold increase is 0.59 and the result was inactive.
For `CC1(c2nnc(-c3ccncc3)o2)CC(c2cccnc2)=NO1` (configuration not stated), the fold increase was determined as 0.69 and the compound was classed as inactive.
`Cc1cc(Cl)ccc1NNC(=O)c1snnc1C`: the fold increase was found to be 1.06 and the result was inactive.
With `CCC1(CC)C(=O)C2=C3C1[C@H](C(=O)OC)C=C(C(=O)OC)C[C@H]3[C@H]1C(=O)N(Cc3ccccc3)C(=O)[C@H]1[C@H]2C` (some centres not stated), the fold increase came out at 0.96 and the outcome was inactive.
Take `CCC(C)N1C(=S)SC(C)(C)C1N(O)C(=O)NC1CCCCC1` (configuration not stated): the fold increase was 0.99 and the call was inactive.
As to `NC(=O)CC(NC(=O)Cc1cccc2ccccc12)c1ccc(NCc2cc(F)ccc2F)c([N+](=O)[O-])c1` (configuration not stated), the fold increase was found to be 0.77 and the outcome was inactive.
Regarding `CC1(C)C=Cc2c(ccc3c2OC[C@@H](c2ccc(O)cc2O)C3)O1`, the fold increase came to 0.67 and the result was inactive.
Regarding `Nc1nc(O)c(CC(=O)O)s1`, the fold increase was found to be 1.21 and the compound was called inactive.
Turning to `Clc1ccc2nc(-c3ccccc3)nc(C(Cl)Cl)c2c1`, the fold increase came to 0.64 and the outcome was inactive.
For `CCCCN1C(N)=NC[C@@H]1Cc1ccccc1` the same measures were 0.87 and “inactive”.
In the case of `Cc1nnc(SC(C(=O)c2ccccc2)c2ccccc2)[nH]c1=O` (configuration not stated), the fold increase came out at 0.88 and the result was inactive.
For the compound `CN1CCc2nc(SC(C(=O)O)c3ccccc3)c(C#N)c(-c3cccs3)c2C1` (configuration not stated), the fold increase was 0.99 and the outcome was inactive.
`C/C(=N\Nc1cccc(C(=O)O)c1)c1ccc2c(c1)Nc1ccccc1S2`: the fold increase is 1.22 and the outcome was inactive.
Turning to `O=C(NCc1ccccc1)c1onc(CSc2ccncc2)c1C(=O)NCc1ccccc1`, the fold increase was 0.71 and the compound was called inactive.
On to `O=C(N/N=C\c1cc(Br)c(Br)o1)C1COc2ccccc2O1` (configuration not stated), for which the fold increase was 1.28 and the call was inactive.
With `CC(C)c1cc(CN2CCOCC2)cc(C(C)C)c1O`, the fold increase was 1.06 and the compound was classed as inactive.
For `CC(C)=CCc1c(O)c(CC=C(C)C)c2occ(-c3ccc(O)cc3)c(=O)c2c1O`, the fold increase amounted to 0.74 and the compound was classed as inactive.
Regarding `CN(C)CCCN(Cc1cc2cc3c(cc2[nH]c1=O)OCCO3)C(=O)NC1CCCCC1`, the fold increase was determined as 0.89 and the compound was classed as inactive.
In the case of `C/C(CC(C)C)=N\Oc1nc(C)cc(C)n1`, the fold increase worked out at 0.9 and the outcome was inactive.
